B2AR arrestin: recruits beta-arrestin to the human beta2-adrenergic receptor; P07550; beta-arrestin recruitment to beta2AR, cell-based reporter; Potency, µM (highest dose often 46.1 µM), for the others: at the highest dose activation, actives largely listed as activators; 330,000 compounds, 0.02% hits;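 note: 0% = DMSO controls and full agonism = EC100 isoproterenol or metaproterenol; nearly all actives have a fitted effect of over 65% in size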
Target sequence (P07550 whole entry, looked up): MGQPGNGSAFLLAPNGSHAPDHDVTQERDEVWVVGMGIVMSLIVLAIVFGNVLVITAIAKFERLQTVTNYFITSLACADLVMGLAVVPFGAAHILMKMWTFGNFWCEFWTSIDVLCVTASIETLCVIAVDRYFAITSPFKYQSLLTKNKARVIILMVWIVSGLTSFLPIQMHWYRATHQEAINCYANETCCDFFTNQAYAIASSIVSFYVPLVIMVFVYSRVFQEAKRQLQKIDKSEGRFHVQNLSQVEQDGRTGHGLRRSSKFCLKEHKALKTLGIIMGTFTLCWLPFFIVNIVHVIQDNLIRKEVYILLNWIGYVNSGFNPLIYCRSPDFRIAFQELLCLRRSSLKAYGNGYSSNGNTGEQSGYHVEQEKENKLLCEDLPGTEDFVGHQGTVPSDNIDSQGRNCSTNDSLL
RORgamma inh: ROR gamma (mouse) transcription inhibition; 310,000 compounds, 5.4% hits; Potency, µM (series often up to 53.6 µM), for the others: at the highest dose activity change, negative = inhibition, actives largely listed as inhibitors; P51450; Drosophila S2 Gal4-RORgamma UAS-luciferase reporter, 20 h; note: nearly all actives have a fitted effect of over 60% in size
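Luciferase reporter read in Schneider cells carrying Gal4-RORγ (mouse) and UAS-Photinus luciferase; cells given compound 1 h before 700 uM copper sulfate induction, then incubated 20 h at ambient temperature.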
VP16 counter: counter-screen for ROR gamma inhibitors: Gal4-VP16 reporter | Drosophila S2 Gal4-VP16 UAS-luciferase, luminescence, 20 h | Potency, µM (series often up to 53.6 µM), without a hit: top-dose activity, negative = inhibition, actives largely listed as inhibitors | 310,000 compounds, 3.5% hits | AID 2546;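 note: Gal4-VP16 expression switched on by copper sulfate through the metallothionein promoter; nearly all actives have a fitted effect of over 50% in size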
NPSR antagonist: blocks cAMP signaling of the human neuropeptide S receptor; Q6W5P4; CHO-NPSR cells, cAMP TR-FRET, antagonist mode; Potency, µM (series often up to 38.3 µM), for inactives: at the top dose activity change, negative = inhibition, hits mostly inhibitors; 220,000 compounds, 1% hits; AID 1461; note: nearly all actives have a fitted effect of over 50% in size
An asterisk follows results filed as active; ? = inconclusive; · = no result given; ! = not confirmed by another sample; [ ] = dose if it differs, or a comment. Rows were chosen to be rich in hits. Some 5.7% of all compounds tested hit in one or more screens of this group. Calls come from the whole dose curve; as a rule, active = well fitted curve in the direction sought with a large enough effect; inconclusive = small, poorly fitted or top-dose-only effect, or another doubt; inactive = no such curve, though single readings can be large; an effect the other way counts as inactive or inconclusive. Unless noted, % is set by controls: 0 for no effect and ±100 for the full control effect; potency is the fitted concentration of half-maximal effect.

SMILES | B2AR arrestin | RORgamma inh | VP16 counter | NPSR antagonist
CCC1(CC)NC(=O)N(CC(=O)OCC(=O)Nc2ccc(F)c(F)c2F)C1=O | -0.1% | 13.4% | -3.3% | 23.9%
COc1ccc2[nH]c3c(NCCC4=CCCCC4)ncnc3c2c1 | -0.2% | ? | 7.08µM* | -57.4%
Cc1ccc(S(=O)(=O)Nc2ccccc2C(=O)N2CCCCCC2)cc1 | 0.3% | 21.8% | 15.7% | ·
Cc1ccc(-c2nc3ccccc3o2)cc1NC(=S)NC(=O)/C=C/c1ccco1 | 4.4% | 2µM* | ? | -19.6%[46.1 µM]
CC(C)CCN1NC2(CCCC(C)C2)NC1=S (stereo not given) | -0.3% | 7.08µM* | -29.7% | -22.3%
COc1cccc(C2=Nn3c(nnc3-c3ccc(OC)cc3OC)SC2)c1 | · | 5.3% | -8.5% | ·
N#Cc1ccc(CS(=O)(=O)c2nnnn2C2CCCCC2)cc1 | · | -9.6% | 1.5% | ·
CCOc1ccc(C(=O)NC(=S)Nc2ccc(NC(=O)c3ccco3)c(C)c2)cc1[N+](=O)[O-] | -0.4% | ? | ? | -10.8%[46.1 µM]
O=c1c2cc(N3CCOCC3)ccc2[nH]c(=S)n1Cc1cccc(Cl)c1 | 0.0% | 3.55µM* | 5.62µM* | -7.6%[46.1 µM]
Cc1ccc(-c2cc(-c3ccccc3)c(C#N)c(N)n2)o1 | -0.4% | 20µM* | ? | -17.8%[46.1 µM]
C=CCN(c1ccccc1)S(=O)(=O)c1cccc(C(=O)Nc2nc3ccccc3[nH]2)c1 | 0.2% | 2.82µM* | 4.47µM* | -30.3%
COC(=O)c1ccc(-c2noc(CN3CCCCC3c3nccn3C)n2)cc1 (stereo not given) | 0.9% | 12.6µM* | -11.9% | 9.1%
CC1CN(S(=O)(=O)c2ccc(C(=O)Nc3nnc(-c4ccc5c(c4)CCCC5)o3)cc2)CC(C)O1 (stereo not given) | -1.0% | 0.112µM* | 0.891µM* | -1.2%[46.1 µM]
O=[N+]([O-])c1cc(S(=O)(=O)C(F)(F)F)ccc1Sc1nc2ccccc2s1 | -0.1% | 7.94µM* | 6.31µM* | ?
C/C=C\C1=C(CO)C(=O)[C@@H]2OC2C1=O (stereo not given in full) | · | ? | -25.3%[10 µM] | ·
CC(C)(C)c1ccc(-c2noc(CCC(=O)NCc3ccco3)n2)cc1 | -0.9% | 0.316µM* | 3.98µM* | -8.5%
CCOC(=O)Cn1c(CN2CCN(C(c3ccccc3)c3ccccc3)CC2)nc2c1c(=O)n(C)c(=O)n2C | -0.3% | -16.1% | 10.0% | 15.8µM*
COc1cccc2[nH]c3c(N4CCN(Cc5ccc6c(c5)OCO6)CC4)ncnc3c12 | 2.5% | 28.5% | -2.7% | ?
COC(=O)C(c1ccccc1Cl)N1CCc2sccc2C1 (stereo not given) | · | 3.55µM*! | ? | ·
O=C(COC(=O)c1ccc([N+](=O)[O-])s1)NCc1ccccc1 | 0.0% | 11.2µM* | -23.8% | 9.6%[46.1 µM]
Oc1c(Cl)cccc1C=Nc1cc(C(F)(F)F)ccc1N1CCCC1 | -0.5% | 11.2µM* | ? | -2.9%[46.1 µM]
COc1ccc(N=Nc2nc(-c3ccccc3)c(-c3ccccc3)[nH]2)cc1 | -0.7% | 2.24µM* | 2.82µM* | -54.4%
Cc1noc(C)c1-c1ccc2ncnc(NCc3ccc(F)cc3)c2c1 | · | 8.6% | -12.4% | ·
CSc1ccc(/C=N/Nc2nc(C)cc(C)n2)cc1 | 0.1% | 11.2µM* | ? | 0.5%
Cc1oc(-c2nc3ccccc3n2C)cc1C(=O)c1ccccc1 | 0.4% | 11.2µM* | ? | -18.5%[46.1 µM]
SMILES | B2AR arrestin | RORgamma inh | VP16 counter | NPSR antagonist
CC(=O)[C@]1(O)Cc2c(O)c3c(c(O)c2[C@@H](O[C@H]2C[C@H](N)[C@H](O)[C@H](C)O2)C1)C(=O)c1c(O)cccc1C3=O | · | 3.55µM* | 7.08µM* | ·
CCOC(=O)CNC(=O)O[C@@H]1C(=O)c2cc(OC)ccc2O[C@H]1c1ccc(OC)c(Br)c1 | · | 1.9% | -2.2% | ·
Cc1cccc(NC(=O)CCc2nnc3ccc(NCc4ccco4)nn23)n1 | 0.1% | -2.3% | 0.6% | ·
CCOc1ccc(C(=O)NCc2ccc3c(c2)OCO3)cc1 | -0.2% | 5.8% | 1.8% | ·
O=C(Nc1ncc([N+](=O)[O-])s1)c1ccc2c(c1)OCO2 | -0.6% | 1.78µM* | 2.51µM* | ·
CCc1cc2ccc(OC)cc2nc1SCC(=O)Nc1cc(C)on1 | -0.1% | -0.3% | -27.4% | 10µM*
Cc1ccc2nc(NC(=O)c3cc(-c4ccco4)nc4ccccc34)sc2c1 | 0.1% | 17.8µM* | ? | -5.0%[46.1 µM]
O=C(c1cc2ccccc2o1)N1CCOCC1 | 0.0% | · | · | ·
C=CCN(CC=C)C(=S)Nc1cc(Cl)ccc1OC | -0.2% | ? | -13.6% | -18.6%
Nc1ncc(Br)cc1S(=O)(=O)Nc1cc(C(F)(F)F)cc(C(F)(F)F)c1 | -0.1% | -81.4% | 22.4µM* | ·
Cc1cccn2cc(-c3c[nH]c4ccccc34)nc12 | 0.1% | -24.0% | -14.9% | 26.7%
Cc1cccc(/C=N/NC(=O)c2cc(Br)ccc2O)n1 | 0.1% | ? | ? | ·
O=C(CSc1nc2ccccc2s1)NNC(=O)Nc1ccc(Cl)c(Cl)c1 | -0.2% | ? | 27.5%[0.365 µM] | -19.6%[46.1 µM]
CCOC(=O)c1sc(NC(=O)CSC(=S)N2CCOCC2)nc1C | -0.2% | 6.2% | -15.6% | 2.3%
Cc1cc(N2CCCC2)nc2ccccc12 | 0.1% | -10.9% | 7.9%[10 µM] | 5.4%
ONCc1ccccc1 | · | -3.4% | -0.5% | ·
Fc1ccc(CNC(=S)NCc2ccc(F)cc2)cc1 | 0.0% | 11.2µM* | ? | 12.2%
CCOC(=O)c1c(-c2ccc(F)cc2)csc1NC(=O)C1CC=CCC1C(=O)O (stereo not given) | 0.1% | 2.3% | 0.7%[10 µM] | -22.3%
CCn1c(SCC(=O)Nc2nccs2)nnc1-c1ccc(S(=O)(=O)N2CCCCCC2)cc1 | -0.4% | -14.1% | 4.9% | -6.5%[46.1 µM]
Clc1ccccc1-c1ccc(/C=N/Nc2nncc(-c3ccccc3)n2)o1 | 0.1% | 1.41µM* | 10µM* | -16.6%
CN(C)CCCSc1ccccc1NC(=O)/C=C\c1ccccc1 | · | -4.9% | -11.6% | ·
C=C1CC2C3C=C(C)C4=CC(=O)CCC4(C)C3CCC2(C)[C@@]1(OC(C)=O)C(C)=O (stereo not given in full) | · | -2.1%[10 µM] | -9.4% | ·

Screens from PubChem.
